In all, about 5,500 compounds went through this assay and about 2,000 (36%) were called active. Roughly 18% stayed inconclusive and do not appear here. No stated cut-off is given here; in the data, active means normalized growth mostly below about 0.91 (no sharp cut-off); inconclusive means no clear call, values can overlap the other calls; inactive means mostly above about 0.92. Some of the results follow.
Assay: chemical genetic growth profiling, strain panel (AID 1159580);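 further: tested at 20 µM; growth read once vehicle control cultures reached saturation at 30 °C; 1 = growth at the plate median or of vehicle wells; lower values mean less growth of the strain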
Details: S. cerevisiae deletion strains, growth OD

Measured: normalized growth

CC1=C(/C=C/C(C)=C/C=C/C(C)=C/C=C/C=C(C)/C=C/C=C(C)/C=C/C(=O)[C@]2(C)C[C@@H](O)CC2(C)C)C(C)(C)C[C@H](O)C1
active: locus YNL248C, strain rpa49, hits give low values 1.12 [resistant]
inactive: locus YAL021C, strain ccr4, hits give low values 1.05 | locus YAL026C, strain drs2, hits give low values 1.06 | locus YAL030W, strain snc1, hits give low values 1.01 | locus YBL061C, strain skt5, hits give low values 1.03 | locus YBR009C, strain hhf1, hits give low values 0.996 | locus YBR023C, strain chs3, hits give low values 1.03 | locus YBR171W, strain sec66, hits give low values 1.03 | locus YBR231C, strain swc5, hits give low values 0.995 | locus YBR279W, strain paf1, hits give low values 1.05 | locus YCL011C, strain gbp2, hits give low values 1.01 | locus YCL016C, strain dcc1, hits give low values 1.02 | locus YCL069W, strain vba3, hits give low values 1.04 | locus YCR088W, strain abp1, hits give low values 1.02 | locus YDL005C, strain med2, hits give low values 1.03 | locus YDL040C, strain nat1, hits give low values 1.02 | locus YDR001C, strain nth1, hits give low values 1.02 | locus YDR069C, strain doa4, hits give low values 1.05 | locus YDR137W, strain rgp1, hits give low values 1.05 | locus YDR159W, strain sac3, hits give low values 0.98 | locus YDR195W, strain ref2 0.978 | locus YDR297W, strain sur2, hits give low values 1.02 | locus YDR334W, strain swr1, hits give low values 1.02 | locus YDR335W, strain msn5, hits give low values 1.03 | locus YDR392W, strain spt3, hits give low values 0.984 | locus YEL003W, strain gim4, hits give low values 0.997 | locus YEL037C, strain rad23, hits give low values 1.02 | locus YEL061C, strain CIN8 (second series), hits give low values 1.04 | locus YER015W, strain faa2, hits give low values 1.04 | locus YER016W, strain bim1, hits give low values 1.03 | locus YER111C, strain swi4, hits give low values 1.03 | locus YER155C, strain BEM2 (second series), hits give low values 1.03 | locus YFR010W, strain ubp6, hits give low values 1.02 | locus YGL167C, strain pmr1, hits give low values 1.03 | locus YGL173C, strain kem1, hits give low values 1 | locus YGL227W, strain vid30, hits give low values 1.02 | locus YGL240W, strain doc1, hits give low values 0.968 | locus YGL253W, strain hxk2, hits give low values 1.03 | locus YHR013C, strain ard1, hits give low values 1.03 | locus YHR027C, strain rpn1, hits give low values 1 | locus YHR030C, strain SLT2, hits give low values 0.991 | locus YHR079C, strain IRE1, hits give low values 0.987 | locus YHR142W, strain chs7, hits give low values 1.06 | locus YJL092W, strain hpr5, hits give low values 1.02 | locus YJL095W, strain BCK1 (second series), hits give low values 1.02 | locus YJL095W, strain BCK1, hits give low values 1.01 | locus YJL115W, strain asf1, hits give low values 1.02 | locus YJL129C, strain trk1, hits give low values 1.05 | locus YJL154C, strain vps35, hits give low values 1.01 | locus YJL164C, strain tpk1, hits give low values 1.02 | locus YJL166W, strain qcr8, hits give low values 1.04 | locus YJR066W, strain TOR1, hits give low values 0.942 | locus YKL160W, strain elf1, hits give low values 1.02 | locus YKR026C, strain gcn3, hits give low values 1.04 | locus YKR091W, strain srl3, hits give low values 1.01 | locus YLL001W, strain dnm1, hits give low values 1 | locus YLL026W, hits give low values 1.02 | locus YLL041C, strain sdh2, hits give low values 1.03 | locus YLR027C, strain aat2, hits give low values 1.02 | locus YLR113W, strain HOG1, hits give low values 0.991 | locus YLR221C, strain rsa3, hits give low values 1 | locus YLR258W, strain gsy2, hits give low values 1.02 | locus YLR262C, strain YPT6 (second series), hits give low values 1.02 | locus YLR320W, strain mms22, hits give low values 0.981 | locus YLR342W, strain FKS1, hits give low values 1.04 | locus YLR357W, strain rsc2, hits give low values 1.06 | locus YLR370C, strain arc18, hits give low values 1.02 | locus YLR384C, strain iki3, hits give low values 1.01 | locus YML120C, strain ndi1, hits give low values 0.986 | locus YMR058W, strain fet3, hits give low values 1.05 | locus YMR125W, strain sto1, hits give low values 1.02 | locus YMR129W, hits give low values 1.02 | locus YMR205C, strain PFK2, hits give low values 0.995 | locus YMR231W, strain pep5, hits give low values 1.04 | locus YNL071W, strain lat1, hits give low values 1.03 | locus YNL183C, strain NPR1, hits give low values 0.944 | locus YNL209W, strain ssb2, hits give low values 1.02 | locus YNL322C, strain KRE1 (second series), hits give low values 1.03 | locus YNR049C, strain mso1, hits give low values 1.01 | locus YOR001W, strain rrp6, hits give low values 1.01 | locus YOR070C, strain gyp1, hits give low values 1.02 | locus YOR080W, strain dia2, hits give low values 1.03 | locus YOR083W, strain WHI5, hits give low values 0.993 | locus YOR106W, strain vam3, hits give low values 1.05 | locus YOR231W, strain MKK1, hits give low values 1.01 | locus YOR265W, strain rbl2, hits give low values 1.02 | locus YOR270C, strain vph1, hits give low values 1.16 | locus YOR290C, strain snf2, hits give low values 1.04 | locus YPL051W, strain arl3, hits give low values 1.06 | locus YPL078C, strain atp4, hits give low values 1.05 | locus YPL106C, strain sse1, hits give low values 1.05 | locus YPL240C, strain hsp82, hits give low values 1.01 | locus YPL256C, strain CLN2, hits give low values 0.995
